Screening results: PubChem, several laboratories
Jurkat tox 60K: cytotoxicity toward Jurkat T cells, primary screen, cytotoxicity control, cell-based, Jurkat E6.1, 60K MLSMR library; inhibition, % at 4 µM; 1.2% of 56,000 active; AID 463, 2006; Jurkat E6.1 viability, ATP luminescence, 48 h;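 active = inhibition above the mean inhibition of all tested compounds plus 3 SD, cut at about 28% in these data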
Cdc25B block: inhibitors of Cdc25B phosphatase catalytic domain, primary screen, biochemical, OMFP fluorescence. 0.1% of 65,000 active. M-phase inducer phosphatase 2 (Homo sapiens), P30305. inhibition, %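 (compounds tested at 10 µM final in the well)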. recombinant Cdc25B, OMFP fluorescence Ex485/Em525; in the data active = inhibition above about 50%
Target sequence (P30305 whole entry, looked up, the tested form may be a part): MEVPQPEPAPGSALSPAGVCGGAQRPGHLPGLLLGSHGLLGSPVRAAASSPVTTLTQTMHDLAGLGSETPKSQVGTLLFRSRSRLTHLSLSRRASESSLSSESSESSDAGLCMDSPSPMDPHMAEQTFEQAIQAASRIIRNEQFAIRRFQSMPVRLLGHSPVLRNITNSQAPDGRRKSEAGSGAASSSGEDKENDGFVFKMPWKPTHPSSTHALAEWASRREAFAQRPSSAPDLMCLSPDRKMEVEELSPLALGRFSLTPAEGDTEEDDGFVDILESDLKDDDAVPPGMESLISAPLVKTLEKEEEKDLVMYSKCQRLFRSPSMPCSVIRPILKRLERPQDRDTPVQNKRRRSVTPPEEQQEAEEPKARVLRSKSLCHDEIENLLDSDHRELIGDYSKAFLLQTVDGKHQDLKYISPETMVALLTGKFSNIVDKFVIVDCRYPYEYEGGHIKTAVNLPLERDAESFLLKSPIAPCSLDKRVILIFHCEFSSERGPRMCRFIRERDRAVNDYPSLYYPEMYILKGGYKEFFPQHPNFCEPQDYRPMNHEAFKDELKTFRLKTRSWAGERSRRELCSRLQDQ
MKP-1 inh: MKP-1 phosphatase inhibitors, primary screen, biochemical, in vitro; Dual specificity protein phosphatase 1 (Homo sapiens), P28562; recombinant MKP-1, OMFP hydrolysis fluorescence; inhibition, %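 (compounds tested at a single concentration somewhere between 10 and 100 µM)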; 0.15% of 65,000 active; AID 374, 2006;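 active = inhibition above about 50%, limit read from the data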;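 also: 0% = DMSO max control wells and 100% = wells with enzyme stopped by NaOH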
Htt clearance: clearance of mutant huntingtin inclusions, primary screen, imaging, HeLa Exon1htt(103Q)mCFP, confocal imaging. 0.42% of 47,000 active. aggregate imaging; zero = plate's median compound well. AID 853, 2007. inhibition, % at 1.5 µM;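 active = inhibition of aggregate fluorescence above about 70%, also judged a hit by eye on the cell image, limit read from the data, passing the limit was not always enough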;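 also: cells exposed to compound for three days before fixation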
SKBR3 24h inh: SK-BR-3 proliferation inhibitors, primary screen, cell-based, human, 24 h; SK-BR-3 viability, CellTiter-Glo ATP luminescence; hits give low values; viability, % at 10 µM; 0.47% of 41,000 active;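 active = viability at or below the median of all test compounds minus 3 SD, in both replicates if run twice, cut at about 45% in these data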;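 also: 100% = median untreated cell wells and 0% = median positive control drug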
Active calls of the source: *. The list is not random: actives were taken first. Their share in the collection is about 1.6%.

What do the screens show for `CCOc1cc(C#N)c(NC(=O)c2ccco2)cc1OCC`?
Jurkat tox 60K: 79.4*; Cdc25B block: 19.9; MKP-1 inh: -0.1; SKBR3 24h inh: 90.1

Results for c1ccc(-c2nc(NC3CC3)nc(-n3ccnc3)n2)cc1 ?
Jurkat tox 60K: -3.3; Cdc25B block: 9.9; MKP-1 inh: -0.6; Htt clearance: -12.6

How did CCOC(=O)c1ccc(NCc2ccc(N(C)C)cc2)cc1 do in these assays?
Jurkat tox 60K: 0.2; Cdc25B block: 6.5; MKP-1 inh: -8.9; Htt clearance: 46.7; SKBR3 24h inh: 86.5

What do the screens show for `Cc1ccc2oc3c(c(=O)c2c1)C(c1cccc(Br)c1)N(Cc1ccco1)C3=O` (stereo not drawn)?
Jurkat tox 60K: -8.3; Cdc25B block: 7.1; MKP-1 inh: 15.4; SKBR3 24h inh: 91.3

Results for COC(=O)c1sc(NC(=O)C2CCCCC2C(=O)O)c(C(=O)OC)c1C (stereo not drawn) ?
Jurkat tox 60K: -1.5; Cdc25B block: -4.1; MKP-1 inh: 11.8; SKBR3 24h inh: 92.1

What do the screens show for `COc1cc(CNc2ccc(C)c(C)c2)cc(OC)c1OC`?
Jurkat tox 60K: 88.0*; Cdc25B block: 0.8; MKP-1 inh: 3.8

Results for Cc1cc(NC(=O)COC(=O)c2ccc(NS(=O)(=O)c3ccc(C)c(C)c3)cc2)no1 ?
Htt clearance: -34.2

What do the screens show for `CCOC(=O)C(C)Sc1nc(-c2ccc(OC)cc2)nc2c1c(=O)n(C)c(=O)n2C` (stereo not drawn)?
Jurkat tox 60K: -5.5; Cdc25B block: -0.8; MKP-1 inh: 21.3

What do the screens show for `CCOc1cc(NC(=O)c2ccco2)c(OCC)cc1NC(=O)c1cc(OC)c(OC)c(OC)c1`?
Jurkat tox 60K: 1.8; Cdc25B block: -7.2; MKP-1 inh: 19.4; Htt clearance: -69.8; SKBR3 24h inh: 85.1

How did CCC(=O)Nc1ccc(C(=O)n2nc(C)cc2C)cc1 do in these assays?
Jurkat tox 60K: -3.5; Cdc25B block: -10.4; MKP-1 inh: 4.3; SKBR3 24h inh: 96.4

How did O=C(NCc1cccnc1)c1c[nH]c2cc3c(cc2c1=O)OCCO3 do in these assays?
Jurkat tox 60K: 94.4*; Cdc25B block: 3.3; MKP-1 inh: 23.6; SKBR3 24h inh: 85.1

What do the screens show for `O=C(NCc1ccccc1)N[C@@H](Cc1c[nH]c2ccccc12)C(=O)O`?
Jurkat tox 60K: -11.4; Cdc25B block: 3.8; MKP-1 inh: 9.9; SKBR3 24h inh: 111.5

What do the screens show for `COc1ccc(C(=O)N2CCN(c3c(C)cccc3C)CC2)cc1OC`?
Jurkat tox 60K: -2.1; Cdc25B block: -14.3; MKP-1 inh: -2.5; Htt clearance: 56.7

Results for COc1ccc(-c2nnc(SCC(=O)OC3CCCCC3)o2)cc1OC ?
Jurkat tox 60K: -1.9; Cdc25B block: -2.8; MKP-1 inh: 24.8; Htt clearance: 72.5*; SKBR3 24h inh: 81.8

Results for COC(=O)c1cccc(S(=O)(=O)N2CCC(C)CC2)c1 ?
Jurkat tox 60K: 16.0; Cdc25B block: -7.4; MKP-1 inh: -6.1; Htt clearance: 71.4*; SKBR3 24h inh: 86.1

What do the screens show for `CN(Cc1ccccc1)S(=O)(=O)c1ccc(C(=O)Nc2nnc(C3CC3)o2)cc1`?
Jurkat tox 60K: 100.3*; Cdc25B block: -3.7; MKP-1 inh: -21.6; SKBR3 24h inh: 78.3

Results for CC(=O)COc1ncn(-c2ccccc2)n1 ?
Htt clearance: -25.5

How did Cc1ccc(Nc2ncc3c(n2)CC(c2ccco2)CC3=O)c(C)c1 (stereo not drawn) do in these assays?
Jurkat tox 60K: 2.5; Cdc25B block: 78.3*; MKP-1 inh: 27.2; Htt clearance: -32.2; SKBR3 24h inh: 83.8

Results for CC1CCN(C(=O)CSc2ccc3nnc(-c4ccc(F)cc4)n3n2)CC1 ?
Jurkat tox 60K: -5.8; Cdc25B block: -11.8; MKP-1 inh: 32.8

What do the screens show for `Cc1ccccc1S(=O)(=O)Cc1ccc(C(=O)N2CCN(c3cccc(C)c3C)CC2)o1`?
Jurkat tox 60K: 93.4*; Cdc25B block: -5.5; MKP-1 inh: 29.4

What do the screens show for `COc1ccc(-c2nnc3n2N=C(c2ccccc2)CS3)cc1OC`?
Jurkat tox 60K: -4.3; Cdc25B block: -20.2; MKP-1 inh: -17.7; SKBR3 24h inh: 24.0*
